{
  "source": "PubChem BioAssay (NCI)",
  "note": "About 83,000 compounds went through this panel and 20% of them were active in at least one assay; those are over-represented in the sample as a whole.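 Single-dose data. Exposure time 48 hours. Values below 10 considered active.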 A number with no mark means an inactive call. Calls of active or inactive are those of the source.",
  "data": [
    {"system": "COLO 205 colon", "assay": "NCI-60 one-dose screen, 48 h (100 = growth as untreated, 0 = no growth, -100 = all killed)", "details": "10 µM", "method": "Cells are grown in 96 well plates and exposed to the test compound for 48 hours. Compounds are tested at a single concentration, which is 10^-5 M for most compounds. The reported endpoint is percent growth (GI% or GIPRCNT), where numbers from 0 - 100% represent growth inhibition, and numbers from -100% - 0 represent cell death. For example, a value of 40 represents 60% growth inhibition. A value of 0 means no net growth occurred over the course of the experiment. A value of -40 indicates 40% of cells at the beginning of the experiment died by the end of the experiment. A value of -100 means all cells are dead at the end of the experiment.\nNCI-60 Human Tumor Cell Lines Screen was performed using the standard one-dose NCI protocol, which is described in more detail at https://dtp.cancer.gov/discovery_development/nci-60/default.htm.\nCompounds with GIPRCNT values below 10 were considered active. Activity score was based on GIPRCNT using the following formula: […]\nScore is 0 for GIPRCNT values of 100 or above, 50 for GIPRCNT values of 0, and 100 for GIPRCNT values of -100.", "values": [
      {"molecule": "O=c1oc2c3ccc4cnccc4c3[nH]c2c2ccccc12", "growth": "-57.2% (active)"},
      {"molecule": "CC(Oc1ccc(Cl)cc1)c1ccccc1", "note": "(stereo not given)", "growth": "105%"},
      {"molecule": "c1ccc(CNc2nc(Nc3ccc(-c4nc5ccccc5[nH]4)cc3)c3cn[nH]c3n2)cc1", "growth": "-60.1% (active)"},
      {"molecule": "N=C(N)c1ccc(-c2ccc(-c3ccccc3)s2)s1", "growth": "-96.3% (active)"},
      {"molecule": "CCN(CC)CC(O)CNc1ccnc2cc(Cl)c(Cl)cc12", "note": "(stereo not given)", "growth": "78.1%"},
      {"molecule": "Nc1cc2c(cc1Cl)-c1ccc(Cl)cc1C2=O", "growth": "95.1%"},
      {"molecule": "CN(C)Cc1cccs1", "growth": "107%"},
      {"molecule": "O=C(c1ccccc1)C(Sc1ccccc1)c1ccccc1", "note": "(stereo not given)", "growth": "108%"},
      {"molecule": "COc1cc(-c2cc(-c3cc(OC)c(OC)c(OC)c3)nc3nc(N)[nH]c(=O)c23)ccc1Oc1ccnc2cc(Cl)ccc12", "growth": "105%"},
      {"molecule": "CC(=O)OC1Oc2ccccc2-c2oc(=O)c(-c3cc(=O)oc4cc(O)ccc34)cc21", "note": "(stereo not given)", "growth": "101%"},
      {"molecule": "CCOc1ccc2c(c1)CC[C@@H]1[C@@H]2CC[C@]2(C)[C@@H](O)[C@@H](O)C[C@@H]12", "growth": "112%"},
      {"molecule": "N#CCC1CCCC1", "growth": "109%"},
      {"molecule": "FC(F)(F)c1ccc(-c2cnc(Cl)nc2NC2CCCCCC2)cc1", "growth": "22%"},
      {"molecule": "COc1ccc(Nc2nc(NCc3ccccc3)c3ccccc3n2)cc1", "growth": "43.6%"},
      {"molecule": "COc1cc(C(=O)n2nc(N)c3c(C)cc(C)nc32)cc(OC)c1OC", "growth": "67.6%"},
      {"molecule": "COc1ccc(-c2cc(/C=C3\\C(=O)Nc4cc(Cl)ccc43)[nH]n2)cc1", "growth": "19.4%"},
      {"molecule": "CCC1(C)OC(=O)NC1=O", "note": "(stereo not given)", "growth": "103%"},
      {"molecule": "COc1cc(CSc2nc3ccc(C)cc3c(=O)n2-c2ccccc2)cc(OC)c1OC", "growth": "-24.2% (active)"},
      {"molecule": "Cc1ccc(-n2nnc3c(sc4ccccc43)c2=O)cc1", "growth": "44%"},
      {"molecule": "NC1CCC(Nc2nc(NCc3cc(Cl)ccc3O)c3ncn(C4CCCC4)c3n2)CC1", "note": "(stereo not given)", "growth": "-63.1% (active)"},
      {"molecule": "O=C(N/N=C\\c1cc(Cl)ccc1O)c1ccncc1", "growth": "23.7%"},
      {"molecule": "Cc1cc(OI)c(C(C)C)cc1-c1cc(C(C)C)c(OI)cc1C", "growth": "114%"},
      {"molecule": "C=CCc1cc(Nc2c3ccc(Cl)cc3nc3ccc(OC)cc23)cc(CN(CC)CC)c1O", "growth": "-83.9% (active)"},
      {"molecule": "C/C(=N/NC(=O)c1sc(=S)n(C)c1N)c1cc2cc(Cl)ccc2o1", "growth": "104%"},
      {"molecule": "COc1cc(C(c2c[nH]c3ccccc23)N2CCCC2)ccc1OCc1ccccc1", "note": "(stereo not given)", "growth": "104%"},
      {"molecule": "CCN(CC)CCOC(=O)c1ccc(NC(=O)Nc2cccc(Cl)c2)cc1", "growth": "105%"},
      {"molecule": "COc1cc(C2C=C(c3ccc(Cl)c(Cl)c3)N=C3SC(C)=CN32)cc(OC)c1OC", "note": "(stereo not given)", "growth": "81.3%"},
      {"molecule": "COc1cc2ccnc(C=O)c2cc1OC", "growth": "92.9%"},
      {"molecule": "N#Cc1c(-c2ccccc2)nc(SCC(=O)N2CCOCC2)[nH]c1=O", "growth": "105%"},
      {"molecule": "O=c1[nH]c(=O)n(C2C[C@@H](O)[C@@H](CO)O2)cc1F", "note": "(stereo not given in full)", "growth": "36.7%"},
      {"molecule": "CCc1c(C)[nH]c(=O)c(C(N)=O)c1C#N", "growth": "110%"},
      {"molecule": "FC(F)(F)c1ccc(-c2cnc(Br)nc2NC2CCCCCC2)cc1", "growth": "25.1%"},
      {"molecule": "O=C(N/N=C/c1ccccc1O)c1ccccc1", "growth": "19.3%"},
      {"molecule": "Cn1c(N)c(N=Cc2ccccc2)c(=O)n(C)c1=O", "growth": "106%"},
      {"molecule": "COc1ccc(C2CC(c3ccc(-c4ccccc4)cc3)=NN2c2ccc(S(N)(=O)=O)cc2)cc1", "note": "(stereo not given)", "growth": "83.8%"},
      {"molecule": "COc1ccc2nc(-c3ccccc3)cc(C(C)=O)c2c1", "growth": "110%"},
      {"molecule": "CCCCCN(CCCCC)C(C)C(O)c1ccc2cc(Cl)c3ccccc3c2c1", "note": "(stereo not given)", "growth": "83.9%"},
      {"molecule": "CCc1cc2n(n1)-c1ncc(C(=O)OC)cc1Oc1ccccc1-2", "growth": "116%"},
      {"molecule": "N#Cc1c2c([nH]c(=O)c1C(N)=O)CCCCC2", "growth": "102%"},
      {"molecule": "Nc1c(C(=O)NC2CCCCC2)sc2nc3c(cc12)C(=O)CCC3", "growth": "116%"}
    ]}
  ]
}
